Reference: the supplement of paper PMC4723716
± gives the uncertainty stated by the source. Whole data set: some 9,900 compounds, median “viability index relative to DMSO control” near 1, cut for the lowest 2% near 0.85. Many of the other results were omitted from the sample, so the lowest values are more common in it than they were.

Test system: Plasmodium falciparum NF54 stage V gametocytes
Test: viability index relative to DMSO control (fraction); higher = less gametocyte killing
Settings: 2.5 µM, incubation time: 72 h
How it was run: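 Compound at 2.5 µM was incubated for 72 hr at 37°C under low oxygen with P. falciparum NF54 stage V gametocytes (0.75% gametocytemia, 1.25% hematocrit, 10 µl, serum-free screening medium) in 1,536-well plates. Staining used 3 µl of 2.5 µM MitoTracker Red CMXRos plus 0.13% saponin for one to two hours, and red particles of 20–70 µm2 were counted in one imaged field per well. Each viability index is that count relative to the plate mean of solvent-only wells.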

[1] = library set: Broad Institute DOS
[2] = library set: Broad Institute Blood Stage

Row | SMILES | viability index [1] | viability index [2]
1 | CCC(=O)NC[C@H]1[C@@H](c2ccc(-c3ccc(C#N)cc3)cc2)[C@@H](CO)N1CCC(F)(F)F | 1.01 ± 0.028 | –
2 | C[C@@H]1CN([C@H](C)CO)C(=O)c2cc(C#Cc3ccccc3)cnc2O[C@H]1CN(C)C(=O)c1ccccc1 | 0.965 ± 0.019 | –
3 | Cc1noc(C)c1NC(=O)N(C)C[C@@H]1Oc2cc(C#CCN(C)C)ccc2S(=O)(=O)N([C@@H](C)CO)C[C@H]1C | 0.947 ± 0.18 | –
4 | Cc1ccc(S(=O)(=O)N2CC[C@@H]3[C@H](CO)Nc4ccc(-c5cccc(C(=O)N(C)C)c5)cc4[C@@H]32)cc1 | 0.77 ± 0.034 | –
5 | Cc1ccc(OC(=O)N(C)C[C@@H]2OCc3ccccc3-c3ccccc3C(=O)N([C@H](C)CO)C[C@H]2C)cc1 | 0.834 ± 0.091 | –
6 | Cc1ccc(S(=O)(=O)Nc2ccc3c(c2)C(=O)N([C@@H](C)CO)C[C@@H](C)[C@@H](CN(C)Cc2ccc(C(F)(F)F)cc2)O3)cc1 | 1.04 ± 0.07 | –
7 | O=C(C[C@@H]1CC[C@@H]2[C@H](COC[C@@H](O)CN2C(=O)c2ccncc2)O1)NCc1cc(F)cc(F)c1 | 1.05 ± 0.12 | –
8 | COCC#Cc1ccc([C@@H]2[C@@H](CO)N3C(=O)CN(C(=O)c4ccncc4)C[C@H]23)cc1 | 1.12 ± 0.087 | –
9 | CCC(=O)N1[C@H](CO)[C@H]2c3ccccc3N(S(=O)(=O)c3ccc(F)cc3)C[C@H]21 | 0.958 ± 0.067 | –
10 | C[C@@H]1CN([C@@H](C)CO)C(=O)c2cc(NC(=O)C3CCCCC3)ccc2O[C@@H](C)CCCCO[C@@H]1CN(C)C(=O)CCC(F)(F)F | 1.05 ± 0.025 | –
11 | CC(C)(C)[S@@](=O)N1Cc2cc(C(=O)NC3CCC3)nc(-c3cccc(-c4ccccc4F)c3)c2[C@H]1CCO | 1.02 ± 0.012 | –
12 | COc1ccc2c3c([nH]c2c1)[C@@H](CO)N(C[C@]31CCN(CC1)C(C)=O)C(C)=O | 0.9689 ± 0.0023 | –
13 | COCC(=O)Nc1ccc2c(c1)[C@@H]1C[C@@H](CC(=O)NCc3ccc4c(c3)OCO4)O[C@@H](CO)[C@@H]1O2 | 1.01 ± 0.047 | –
14 | COc1ccc(CN(C)C[C@@H]2OCc3cnnn3CCCC(=O)N([C@H](C)CO)C[C@@H]2C)cc1 | 0.963 ± 0.038 | –
15 | COc1ccc(C#Cc2cccc(-c3nc(C(=O)Nc4ccc(-c5ccccc5)cc4)cc4c3[C@@H](CCO)N(S(=O)C(C)(C)C)C4)c2)cc1OC (stereo partly specified) | 1.016 ± 0.0075 | –
16 | C[C@@H]1C/C=C/C[C@@H](c2cccc(Cl)c2)NC(=O)[C@@H](Cc2ccccc2)N(C)C(=O)c2ccccc2O1.C[C@@H]1C/C=C\C[C@@H](c2cccc(Cl)c2)NC(=O)[C@@H](Cc2ccccc2)N(C)C(=O)c2ccccc2O1 | 0.812 ± 0.044 | –
17 | COc1ccc2c3c([nH]c2c1)[C@H](CO)N(Cc1ccncc1)C[C@]31CN(C1)C(=O)CN(C)C | 1.04 ± 0.071 | –
18 | COc1cccc(CN2CCCCN3[C@H](CO)[C@@H](c4ccc(C#Cc5cccnc5)cc4)[C@@H]3C2)c1 | – | 0.841 ± 0.06
19 | CC[C@H]1C/C=C/C[C@@H](C)Oc2ccccc2C(=O)N(C)[C@H](C)C(=O)N1.CC[C@H]1C/C=C\C[C@@H](C)Oc2ccccc2C(=O)N(C)[C@H](C)C(=O)N1 | 1.04 ± 0.086 | –
20 | CN(C)CC(=O)N1C[C@@H]2N[C@H](C1)[C@@H]2c1ccc(-c2ccccc2F)cc1 | 0.745 ± 0.074 | –
21 | COc1ccc2c3c([C@H](CO)N(CC4CC4)C[C@]33CCN(CC3)C(=O)NC3CCCC3)n(C)c2c1 | 0.955 ± 0.05 | –
22 | COc1ccc(S(=O)(=O)N(C)C[C@@H]2OCCCC[C@H](C)Oc3ccc(NC(=O)Cc4ccccc4)cc3C(=O)N([C@@H](C)CO)C[C@H]2C)cc1 | 0.911 ± 0.17 | –
23 | C/C=C/c1ccc2n(c1=O)C[C@@H]1[C@@H](CO)[C@H](C(=O)NCC)N(Cc3cccc(F)c3)[C@H]21.C/C=C\c1ccc2n(c1=O)C[C@@H]1[C@@H](CO)[C@H](C(=O)NCC)N(Cc3cccc(F)c3)[C@H]21 | 0.99 ± 0.091 | –

Row | SMILES | viability index [1] | viability index [2]
24 | COc1ccc(S(=O)(=O)Nc2ccc3c(c2)CC(=O)N([C@@H](C)CO)C[C@@H](C)[C@@H](CN(C)Cc2ccc(C(=O)Nc4ccccc4N)cc2)O3)cc1 | 0.844 ± 0.012 | –
25 | CO[C@H]1CC[C@@H]2CCOc3c(C#N)cccc3C(=O)N(C)C[C@H](OC)[C@@H](C)C(=O)N(C)C[C@@H]1O2 | 1.01 ± 0.033 | –
26 | Cc1noc(C)c1S(=O)(=O)N(C)C[C@@H]1OCc2cn(nn2)CCCC(=O)N([C@@H](C)CO)C[C@H]1C | 1.03 ± 0.014 | –
27 | C[C@@H]1CN([C@@H](C)CO)C(=O)c2ccccc2-c2ccccc2CO[C@@H]1CN(C)Cc1cccc(C(=O)O)c1 | 0.974 ± 0.098 | –
28 | CC(C)NC(=O)Nc1cccc2c1O[C@H](CN(C)C(=O)Nc1ccccc1)[C@@H](C)CN([C@@H](C)CO)C2=O | 1.09 ± 0.07 | –
29 | COc1ccc2c3c([C@@H](CO)N(Cc4cc(OC)cc(OC)c4)C[C@]33CN(C3)C(=O)CN3CCOCC3)n(C)c2c1 | 0.879 ± 0.02 | –
30 | O=C(c1ccccc1F)N1CC(=O)N2[C@H](CO)[C@H](c3ccc(-c4cccnc4)cc3)[C@H]2C1 | – | 0.742 ± 0.068
31 | Cc1noc(C)c1S(=O)(=O)Nc1ccc2c(c1)CC(=O)N([C@@H](C)CO)C[C@H](C)[C@H](CN(C)Cc1ccc(Oc3ccccc3)cc1)O2 | 0.923 ± 0.045 | –
32 | O=C(C1CCCCC1)N1C[C@@H]2N[C@H](C1)[C@H]2c1ccc(-c2ccccc2F)cc1 | 1.08 ± 0.092 | –
33 | CCC(=O)N1CC2(C1)[C@@H](c1ccc(-c3cccc(C)c3)cc1)[C@@H](CO)N2S(C)(=O)=O | 1.057 ± 0.0069 | –
34 | O=C(Nc1cccc(F)c1)N1CCCCN2[C@@H](CO)[C@@H](c3ccc(C#Cc4cccnc4)cc3)[C@@H]2C1 | 0.979 ± 0.089 | –
35 | O=C1CNC[C@@H]2[C@H](c3ccc(C#CC4CCCCC4)cc3)[C@@H](CO)N12 | 1.06 ± 0.067 | –
36 | Cc1ccccc1-c1ccc2c(c1)O[C@H](CN(C)C(=O)Nc1ccc(C(F)(F)F)cc1)[C@H](C)CN([C@H](C)CO)S2(=O)=O | 0.988 ± 0.082 | –
37 | C[C@@H]1CCCCO[C@H](CN(C)C(=O)NC2CCCCC2)[C@@H](C)CN([C@H](C)CO)C(=O)c2cc(N(C)C)ccc2O1 | 1.14 ± 0.11 | –
38 | C[C@@H]1C/C=C/C[C@@H](c2cccc(Cl)c2)NC(=O)[C@H](Cc2ccccc2)N(C)C(=O)c2ccccc2O1.C[C@@H]1C/C=C\C[C@@H](c2cccc(Cl)c2)NC(=O)[C@H](Cc2ccccc2)N(C)C(=O)c2ccccc2O1 | 0.94 ± 0.029 | –
39 | O=C(C[C@H]1CC[C@H]2NC[C@@H](O)COC[C@@H]2O1)N1CCc2ccccc2C1 | 1.03 ± 0.049 | –
40 | COc1ccc(-c2ccc([C@@H]3[C@@H]4CN(S(=O)(=O)c5ccccc5C)C[C@H]3N4)cc2)cc1 | 0.713 ± 0.11 | –
41 | COc1ccc(S(=O)(=O)Nc2ccc3c(c2)CC(=O)N([C@@H](C)CO)C[C@H](C)[C@@H](CN(C)Cc2ccc(C(=O)Nc4ccccc4N)cc2)O3)cc1 | 0.872 ± 0.11 | –
42 | COc1ccc(C(=O)Nc2ccc3c(c2)C(=O)N(C)[C@@H]2CC[C@@H](CC(=O)NCC4CC4)O[C@@H]2CO3)cc1 | 1.03 ± 0.11 | –
43 | COc1ccc2c3c([nH]c2c1)[C@H](CO)N(C[C@]31CCN(Cc2cncnc2)CC1)C(=O)CN(C)C | 0.991 ± 0.06 | –
44 | COc1ccc(S(=O)(=O)N(C)C[C@H]2Oc3c(NC(=O)c4nc5ccccc5s4)cccc3C(=O)N([C@H](C)CO)C[C@H]2C)cc1 | 1.03 ± 0.022 | –
45 | COc1ccc(C#Cc2cccc(-c3nc(C(=O)N4CCN(Cc5ccccc5)CC4)cc4c3[C@H](CCO)N(S(=O)C(C)(C)C)C4)c2)cc1OC (stereo partly specified) | 1.04 ± 0.11 | –
